Shown are actives, neighbours in structure and some others; about 1.7% of the full set was active somewhere.
GLP1R ag = activates the human GLP-1 receptor; P43220; HEK293 GLP-1R CRE-luciferase, luminescence, 4-6 h; cells express a hypersensitive GLP-1R form; Potency, µM (doses to about 45.6 µM), for inactives: at the top dose activation, usual class: activators; 380,000 tested, 0.007% active; AID 624172; further: potency means the concentration at half of the fitted maximal effect; % of control where 0% means no effect
PTHR1 ag = PTHR1 (human) receptor agonism. HEK293 GP2 PTHR1 cells, GloSensor cAMP luminescence, 1 h. Potency, µM (doses to about 115 µM), without a hit: at the highest dose activation, most hits filed as activators. 410,000 tested, 0.075% active. AID 743266; further: potency means the concentration at half of the fitted maximal effect; nearly all actives have a fitted effect of over 55% in size
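HEK-293-derived GP2 cells expressing PTHR1 and a GloSensor cAMP reporter, 3,000/well, plated overnight, given luciferin plus IBMX (each 0.5 mM as added) for 1 h at 37 °C, then compound for 1 h at 37 °C. Luminescence was read after 15 min at room temperature.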
GLP-1R inv ag = inverse agonists of human GLP-1 receptor | P43220 | HEK293 GLP-1R CRE-luciferase, luminescence, 24 h; GLP-1R form is constitutively active | Potency, µM (doses to about 38.3 µM), for the others: at the top dose activity change, negative = inhibition, hits mostly inhibitors | 410,000 tested, 1.6% active; further: potency means the concentration at half of the fitted maximal effect; on the % scale 0 is the no-effect control and ±100 the full control effect; nearly all actives have a fitted effect of over 55% in size
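GLP-1R inverse agonism mode: basal reporter luminescence in engineered HEK293 cells measured after one day of compound exposure at 37 deg C, with a 12 min room-temperature detection step.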
GLP1R cytotox = cytotoxicity in counter-screen for GLP-1R inverse agonists. Potency, µM (doses to about 38.3 µM), for the others: at the top dose activity change, negative = inhibition, usual class: inhibitors. HEK293 cAMP-luciferase reporter cells, luminescence, 24 h. 410,000 tested, 0.13% active;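 further: loss of luciferase light is scored as toxicity; potency means the concentration at half of the fitted maximal effect; on the % scale 0 is the no-effect control and ±100 the full control effect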
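A 23 nL compound transfer followed 12 hours of cell culture at 37 deg C; exposure then lasted 24 hr. Luciferase assay detection reagent was dispensed and plates read for luminescence after a 12 min room-temperature wait.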
mIDH1 inhibitor = inhibitors of human mutant IDH1 R132H; O75874; IDH1-R132H enzyme, NADPH consumption, diaphorase/resazurin fluorescence; Potency, µM (top dose mostly 76.6 µM), for the others: at the top dose activity change, negative = inhibition, hits mostly inhibitors; 390,000 tested, 0.093% active; AID 602179; further: potency means the concentration at half of the fitted maximal effect; on the % scale 0 is the no-effect control and ±100 the full control effect; nearly all actives have a fitted effect of over 65% in size
Target sequence (O75874 whole entry R132H, stated change not applied): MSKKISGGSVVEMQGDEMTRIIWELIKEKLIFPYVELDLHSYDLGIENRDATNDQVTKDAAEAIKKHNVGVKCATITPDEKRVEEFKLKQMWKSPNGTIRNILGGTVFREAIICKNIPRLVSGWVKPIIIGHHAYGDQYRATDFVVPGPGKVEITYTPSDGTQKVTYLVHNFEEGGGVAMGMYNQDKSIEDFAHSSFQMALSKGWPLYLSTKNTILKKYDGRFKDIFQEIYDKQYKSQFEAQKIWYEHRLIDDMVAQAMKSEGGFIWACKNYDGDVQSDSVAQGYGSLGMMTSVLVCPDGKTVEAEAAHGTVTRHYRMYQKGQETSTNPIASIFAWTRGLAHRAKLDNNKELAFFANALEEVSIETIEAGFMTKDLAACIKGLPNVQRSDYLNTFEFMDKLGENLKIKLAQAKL
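IDH1-R132H (0.5 ug/mL) preincubated 30 min with compound, then NADPH (0.016 mM) and alpha-KG (2 mM) added; 80 min at RT, pH 7.5. Remaining NADPH coupled via diaphorase/resazurin to fluorescence (540/590 nm); concentration-response curves normalized to no-enzyme control.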
LDHA block = inhibitors of human lactate dehydrogenase A | P00338 | purified LDHA, NADH/diaphorase-resazurin fluorescence; stronger effect = lower value | activity change, % (values are at about 110 or 230 µM) | 480,000 tested, 0.15% active | AID 1347041; in the data active means activity change below about -30%; inconclusive means mostly about -25% to -30%;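 further: plate controls were DMSO wells for no effect and wells without enzyme for full effect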
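Remaining NADH was detected by diaphorase (0.133 mg/mL) converting 37 µM resazurin to fluorescent resorufin, read at 0 and 20 minutes. The preceding 5-minute room-temperature reaction used 2 nM LDHA, 0.2 mM sodium pyruvate and 0.06 mM NADH at pH 7.4.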
The depositor's hits bear a star; [ ] = dose if it differs, or a comment. Unless noted, the call rests on the fitted dose curve; in most records, active means well fitted curve in the direction sought with a large enough effect; inconclusive means small, poorly fitted or top-dose-only effect, or another doubt; inactive means no such curve, though single readings can be large; an effect the other way counts as inactive or inconclusive.

For COc1ccc(Br)cc1CN1CCCC(C(=O)N2CCCCC2)C1 (stereo unspecified) the results were GLP1R ag 5%, PTHR1 ag -46%, GLP-1R inv ag -8%, GLP1R cytotox 17%, mIDH1 inhibitor 7% and LDHA block inconclusive.
For CC(OC(=O)c1cc[n+]([O-])cc1)C(=O)Nc1cccc2ccccc12 (stereo unspecified) the results were LDHA block -2.
Screening COc1ccc(-c2coc3cc(OCCN4CCN(C)CC4)ccc3c2=O)cc1 returned LDHA block 13.
`OC[C@@H](O)[C@H](O)C(/C=N/Nc1ccccc1)=N\Nc1ccccc1` gave GLP1R ag 0%, PTHR1 ag inactive, GLP-1R inv ag 2.5µM*, GLP1R cytotox inconclusive, mIDH1 inhibitor 1% and LDHA block -1.
Screening CN(CC(=O)Nc1cccc(F)c1)C(=O)c1cc2c(s1)CCCCC2 returned GLP1R ag 13%, PTHR1 ag -48%, GLP-1R inv ag inconclusive, GLP1R cytotox -8%, mIDH1 inhibitor 9% and LDHA block -4.
Screening CCOc1cccc(CC(=O)N2CCc3c([nH]c4ccc(OC)cc34)C2c2ccc(F)cc2)c1OCC (stereo unspecified) returned GLP1R ag 0%, PTHR1 ag inactive, GLP-1R inv ag -5%, GLP1R cytotox -4%, mIDH1 inhibitor -1% and LDHA block -1.
Screening Fc1ccccc1OCc1nnc(-c2ccccc2)o1 returned LDHA block 2.
For COc1ccc(-c2ccc3c(c2)C2CC3CCN2C(=O)OCc2ccccc2)cc1 (stereo unspecified) the results were GLP1R ag 14%, PTHR1 ag inactive, GLP-1R inv ag inconclusive, GLP1R cytotox -22%, mIDH1 inhibitor 2%[38.3 µM] and LDHA block 0.
For CN(C)C(CNC(=O)c1ccc(Br)cc1)c1ccco1 (stereo unspecified) the results were GLP1R ag 11%, PTHR1 ag inactive, GLP-1R inv ag -28%, GLP1R cytotox 1%, mIDH1 inhibitor -7% and LDHA block 0.
`Cc1ccc(NC(=O)NCc2c(C)nn(C)c2C)c(C)c1` gave LDHA block 7.
`O=C(c1ccc(OC2CCN(C/C=C/c3ccc(F)cc3)CC2)cc1)N1CCCC1` gave GLP1R ag 4%, PTHR1 ag -63%, GLP-1R inv ag 3.2µM*, GLP1R cytotox -22%, mIDH1 inhibitor -6% and LDHA block -5.
For CC1CC(C)(C)N(C(=O)CN2C(=O)c3ccccc3C2=O)c2ccccc21 (stereo unspecified) the results were GLP1R ag 10%, PTHR1 ag inactive, GLP-1R inv ag inconclusive, GLP1R cytotox -9%, mIDH1 inhibitor 2% and LDHA block -6.
Screening CC1CCc2c(sc(NC(=O)c3cccs3)c2C(=O)O)C1 (stereo unspecified) returned GLP1R ag 0%, PTHR1 ag -25%, GLP-1R inv ag -30%, GLP1R cytotox -17%, mIDH1 inhibitor -2% and LDHA block -40*.
N#CCN(C(=O)c1cccs1)C1CC1 was read as LDHA block 0.
C/C(=N\NC(N)=S)c1ccccc1 was read as GLP1R ag 10%, PTHR1 ag -4%, GLP-1R inv ag inconclusive, GLP1R cytotox -16%, mIDH1 inhibitor 1% and LDHA block -6.
For COC(=O)C1=C(N)Oc2cc(N(C)C)ccc2C1c1ccccc1OC (stereo unspecified) the results were GLP1R ag -3%, PTHR1 ag inactive, GLP-1R inv ag 6.3µM*, GLP1R cytotox 7%, mIDH1 inhibitor -2% and LDHA block 6.
`COc1cccc(CC2(CO)CCCN(C/C=C/c3ccccc3OC)C2)c1` (stereo unspecified) gave GLP1R ag 3%, PTHR1 ag -7%, GLP-1R inv ag inconclusive, GLP1R cytotox -5%, mIDH1 inhibitor 1% and LDHA block -4.
c1ccc2nc(N3CCCC3)c(N3CCCCC3)nc2c1 was read as GLP1R ag 13%, PTHR1 ag -30%, GLP-1R inv ag 11µM*, GLP1R cytotox 9%, mIDH1 inhibitor 4% and LDHA block 0.
O=S(=O)(c1ccccc1)N1CCN(c2nc3ccccc3o2)CC1 was read as LDHA block -5.
OC(COc1ccccc1)CN1CCCCC1 (stereo unspecified) was read as GLP1R ag 8%, PTHR1 ag -2%, GLP-1R inv ag 7%, GLP1R cytotox 6%, mIDH1 inhibitor 4% and LDHA block 1.
CC1(C)Cc2cccc(C(=O)Nc3ccc(Cl)cc3)c2O1 was read as GLP1R ag 2%, PTHR1 ag -10%, GLP-1R inv ag 11µM*, GLP1R cytotox -3%, mIDH1 inhibitor 1% and LDHA block 2.
`COc1ccc(CN2CCN(Cc3c[nH]c4ccccc34)CC2)cc1` gave GLP1R ag 4%, PTHR1 ag inactive, GLP-1R inv ag inconclusive, GLP1R cytotox -5%, mIDH1 inhibitor -1% and LDHA block -34*.
`Cc1ccc(-c2nc(CS(=O)(=O)CC(=O)N3CCCCCC3)c(C)o2)cc1` gave GLP1R ag 3%, PTHR1 ag -40%, GLP-1R inv ag 10µM*, GLP1R cytotox -11%, mIDH1 inhibitor 7% and LDHA block -5.
For O=C(NCC1CCN(C2CCCC2)C1)Nc1ccc(Br)cc1F (stereo unspecified) the results were LDHA block 0.
For CCOc1ccc(C(=O)N2CCCC(c3nc(-c4ccc(C)o4)no3)C2)cc1 (stereo unspecified) the results were GLP1R ag 15%, PTHR1 ag -14%, GLP-1R inv ag 11µM*, GLP1R cytotox -6%, mIDH1 inhibitor 7% and LDHA block -6.
Screening CC1=CC(C)(C)n2c(O)c(N=NC(N)=S)c3cc(C)cc1c32 returned GLP1R ag 5%, PTHR1 ag -17%, GLP-1R inv ag 2µM*, GLP1R cytotox 2.8µM*, mIDH1 inhibitor 1% and LDHA block -5.
For C(=C\c1ccccc1)/C=N/N1CCN(c2ccccn2)CC1 the results were GLP1R ag 8%, PTHR1 ag inactive, GLP-1R inv ag 3.5µM*, GLP1R cytotox -2%, mIDH1 inhibitor 1% and LDHA block -4.
Screening CC(=O)Nc1ccc(-c2csc(NC3CCCC3)n2)c(F)c1 returned LDHA block 2.

Screening results: PubChem, National Center for Advancing Translational Sciences (NCATS)
